In PubChem BioAssay (Tox21):
Results filed as inconclusive are left out. The source made the active and inactive calls. Unless noted, the call rests on the fitted dose curve; in most records, active means well fitted curve in the direction sought with a large enough effect in the repeat runs; inconclusive means weak or mixed curves; inactive means no such curve, though single readings can be large; an effect the other way counts as inactive or inconclusive.

How the values were obtained:
[1] = qHTS assay for small molecule agonists of the p53 signaling pathway (AID 651631; calls by dose curve; further: nearly all actives have a fitted effect of over 15% in size)
In short: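 Stably transfected HCT-116 cells (beta-lactamase behind p53 response elements) get compounds after a 5 h settling period; 16 h later at 37 °C, FRET substrate is loaded and fluorescence read after 2 h.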

[2] = qHTS assay for small molecules that induce genotoxicity in human embryonic kidney cells expressing luciferase-tagged ATAD5 (AID 651632); further: nearly all actives have a fitted effect of over 15% in size
In short: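 Increased luciferase signal from ATAD5-tagged reporter cells indicates DNA-damage-driven ATAD5 induction. HEK293T cells are treated for 16 hr at 37C before detection with Amplite.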

[3] = qHTS assay for small molecule agonists of the p53 signaling pathway - cell viability (AID 651633; calls by dose curve;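 further: p53RE-bla HCT reporter cells with a stable beta-lactamase p53 reporter; series mostly up to about 83 µM; nearly all actives have a fitted effect of over 30% in size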)
In short: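 Viability counter-read: CellTiter-Glo luminescence (30 min, room temperature) in the same p53RE-bla plates. These plates had been exposed to compounds for 16 h at 37 C.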

[4] = qHTS assay for small molecules that induce genotoxicity in human embryonic kidney cells expressing luciferase-tagged ATAD5 - cell viability (AID 651634; calls by dose curve; further: nearly all actives have a fitted effect of over 25% in size)
In short: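 Cytotoxicity counterscreen in HEK293T cells bearing an ATAD5-luciferase reporter: live-cell protease activity measured by CellTiter-Fluor fluorescence after 15.5 hr compound exposure.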

[5] = qHTS assay for small molecule disruptors of the mitochondrial membrane potential - cell viability (AID 720634; calls by dose curve;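 further: human HepG2 liver cancer cells; series mostly up to about 83 µM; nearly all actives have a fitted effect of over 20% in size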)
In short: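 After overnight attachment at 37 C, HepG2 cells received compound or DMSO vehicle for 1 hr. Viability is then taken from ATP-driven luminescence following a 30 min room-temperature CellTiter-Glo step.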

[6] = qHTS assay for small molecule disruptors of the mitochondrial membrane potential (AID 720635)
In short: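 Mitochondrial membrane potential tracked with Mito-MPS dye, red aggregates (ex 540/em 590 nm) against green monomers (ex 490/em 535 nm). Compound treatment 1 hr at 37C, dye 30 min in HepG2.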

[7] = qHTS assay to test for compound auto fluorescence at 590 nm (red) in HepG2 cells (AID 720674)
In short: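 Red autofluorescence (Ex/Em 540/590 nm, Rose Bengal sodium equivalents) was measured in HepG2 cells, 2,000 per well in MEM plus 10% FBS, plated overnight at 37 C. Readings were taken 1 hr after adding 23 nL compound or DMSO, at 37 C and 5% CO2.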

[8] = qHTS assay to test for compound auto fluorescence at 535 nm (green) in HepG2 cells (AID 720675)
[9] = qHTS assay to test for compound auto fluorescence at 590 nm (red) in HEK293 cells (AID 720679)
In short: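 HEK293 cells (2,000/well, 10% dialyzed FBS) attached 4-5 hr, then dosed with compound or DMSO and incubated overnight at 37C, 5% CO2. Red fluorescence read at 540/590 nm, Rose Bengal sodium as reference fluorophore.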

[10] = qHTS assay to test for compound auto fluorescence at 535 nm (green) in HEK293 cells (AID 720680)
[11] = qHTS assay to test for compound auto fluorescence at 460 nm (blue) in HEK293 cell free culture (AID 720681)
In short: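 Blue fluorescence (Ex 405/Em 460 nm, triamterene-equivalent) was read immediately after pin transfer of compound or DMSO into medium (DMEM, 10% FBS) without cells.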

[12] = qHTS assay to test for compound auto fluorescence at 535 nm (green) in HEK293 cell free culture (AID 720682)
In short: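 Using fluorescein as calibrant, autofluorescence was quantified at 485/535 nm in cell-free DMEM containing 10% FBS after pintool addition of compound or vehicle.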

[13] = qHTS assay to test for compound auto fluorescence at 590 nm (red) in HEK293 cell free culture (AID 720683)
In short: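 Red-channel autofluorescence of compounds in culture medium (DMEM, 10% FBS), no cells, measured at 540/590 nm. Rose Bengal sodium is the reference fluorophore for equivalence.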

[14] = qHTS assay to test for compound auto fluorescence at 590 nm (red) in HepG2 cell free culture (AID 720684)
In short: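 Steps: dispense MEM/10% FBS medium, no cells; pin compound or DMSO vehicle; read red channel, Ex/Em 540/590 nm. Output given as Rose Bengal sodium equivalents.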

[15] = qHTS assay to test for compound auto fluorescence at 460 nm (blue) in HepG2 cell free culture (AID 720685)
In short: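 Compound (23 nL) or DMSO pinned into cell-free MEM with 10% FBS; blue fluorescence read at 405/460 nm excitation/emission, expressed as auto-fluorescence equivalency to triamterene.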

[16] = qHTS assay to test for compound auto fluorescence at 535 nm (green) in HepG2 cell free culture (AID 720686)
[17] = qHTS assay to test for compound auto fluorescence at 460 nm (blue) in HepG2 cells (AID 720687)
In short: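 Blue-channel autofluorescence (Ex/Em 405/460 nm, triamterene-equivalent) was measured after 1 hr compound exposure at 37 C, 5% CO2. Cells were HepG2, plated overnight at 37 C in MEM plus 10% FBS.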

[18] = target: Glucocorticoid receptor (Homo sapiens) (UniProt P04150); assay: qHTS assay to identify small molecule agonists of the glucocorticoid receptor (GR) signaling pathway (AID 720691; active means well fitted activation curve with a large enough effect in the signal ratio in the repeat runs, not every such curve was filed as active; the % refers to the signal ratio)
Chain of Glucocorticoid receptor (Homo sapiens) (P04150 whole entry, looked up): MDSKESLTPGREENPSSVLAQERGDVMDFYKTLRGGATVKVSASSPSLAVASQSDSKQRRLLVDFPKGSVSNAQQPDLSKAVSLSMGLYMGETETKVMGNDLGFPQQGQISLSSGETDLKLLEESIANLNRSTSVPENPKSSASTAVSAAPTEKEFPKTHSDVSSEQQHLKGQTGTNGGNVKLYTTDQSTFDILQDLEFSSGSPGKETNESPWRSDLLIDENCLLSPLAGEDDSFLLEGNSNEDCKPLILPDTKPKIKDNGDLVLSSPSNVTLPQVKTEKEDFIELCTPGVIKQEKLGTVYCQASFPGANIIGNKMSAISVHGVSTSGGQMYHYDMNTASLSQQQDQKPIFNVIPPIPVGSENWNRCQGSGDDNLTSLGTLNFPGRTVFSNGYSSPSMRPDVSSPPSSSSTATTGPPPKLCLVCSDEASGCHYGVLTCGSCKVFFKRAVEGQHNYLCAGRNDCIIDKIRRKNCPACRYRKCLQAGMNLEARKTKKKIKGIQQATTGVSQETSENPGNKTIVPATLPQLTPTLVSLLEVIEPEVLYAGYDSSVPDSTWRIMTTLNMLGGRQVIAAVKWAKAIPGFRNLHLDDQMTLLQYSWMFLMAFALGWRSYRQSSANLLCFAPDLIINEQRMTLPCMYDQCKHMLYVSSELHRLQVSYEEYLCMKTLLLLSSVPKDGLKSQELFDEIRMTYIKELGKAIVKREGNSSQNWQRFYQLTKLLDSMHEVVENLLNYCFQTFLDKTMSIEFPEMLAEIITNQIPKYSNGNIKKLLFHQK
In short: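 Agonist mode in a HeLa line carrying a GRE-controlled beta-lactamase reporter. Compounds act for 18 h at 37 C before a 2 h room-temperature FRET substrate step and fluorescence reading.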

[19] = qHTS assay to test for compound auto fluorescence at 460 nm (blue) in HEK293 cells (AID 720678)
In short: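 HEK293 cells (2,000/well, medium with 10% dialyzed FBS) attached 4-5 hr, then exposed to compound overnight at 37C, 5% CO2. Blue fluorescence read at 405/460 nm, with triamterene as reference fluorophore.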

[20] = target: Glucocorticoid receptor (Homo sapiens) (UniProt P04150); assay: qHTS assay to identify small molecule antagonists of the glucocorticoid receptor (GR) signaling pathway (AID 720692; active means well fitted inhibition curve with a large enough effect in the signal ratio in the repeat runs, not every such curve was filed as active; the % refers to the signal ratio)
In short: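 Cells plated, rested 4 h at 37 C/5% CO2; compounds in DMSO pin-transferred; dexamethasone added to 5 nM final; 18 h at 37 C; B/G FRET substrate added, 2 h room temperature; fluorescence measured.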
On the % scale 0 is the no-effect control and ±100 the full control effect.

C[C@@H](O)[C@H]1C(=O)N2C(C(=O)O)=C(SCCN=CN)C[C@H]12
inactive: outcome [1] | Potency [2] | outcome [3] | Potency [4] | outcome [5] | Potency [6] | fluorescence, relative to Rose Bengal [7] -0.493% [at 18.6 µM] | fluorescence, % of fluorescein control [8] -0.19% [at 18.6 µM] | fluorescence, % of fluorescent control [9] 0.0064% [at 18.6 µM] | fluorescence, % of fluorescein [10] 0.0698% [at 18.6 µM] | fluorescence, % of fluorescent control [11] 1.12% [at 18.6 µM] | activity change [12] -0.0504% [at 18.6 µM] | fluorescence, % of fluorescent control [13] -0.0922% [at 18.6 µM] | fluorescence, % of Rose Bengal [14] 0.208% [at 18.6 µM] | fluorescence, % of fluorescent control [15] 1.1% [at 18.6 µM] | fluorescence, % of fluorescein control [16] 0.0651% [at 18.6 µM] | fluorescence, % of fluorescent control [17] 0.982% [at 18.6 µM] | Potency [18]

COC(=O)C1CC(=O)C(C(=O)OC)CC1=O (stereo not given)
inactive: activation [1] -2.34% [at 8.3 µM] | activation [2] 2.21% [at 8.08 µM] | activity change, negative = cytotoxicity [3] 20.9% [at 8.08 µM] | activity, negative = cytotoxicity [4] 31.1% [at 8.08 µM] | activity change, negative = cytotoxicity [5] 10.5% [at 8.08 µM] | fluorescence, relative to Rose Bengal [7] 0.406% [at 3.72 µM] | fluorescence, % of fluorescein control [8] 0.0015% [at 3.72 µM] | fluorescence, % of triamterene [19] 1.94% [at 3.72 µM] | fluorescence, % of fluorescein [10] -0.0599% [at 3.72 µM] | fluorescence, % of fluorescent control [11] 1.67% [at 3.72 µM] | activity change [12] -0.0001% [at 3.72 µM] | fluorescence, % of fluorescent control [13] 0.0034% [at 3.72 µM] | fluorescence, % of Rose Bengal [14] 0.258% [at 3.72 µM] | fluorescence, % of fluorescent control [15] 2.39% [at 3.72 µM] | fluorescence, % of fluorescein control [16] -0.0181% [at 3.72 µM] | fluorescence, % of fluorescent control [17] 1.56% [at 3.72 µM]

Oc1cn2c(n1)Nc1ccc(Cl)c(Cl)c1C2
inactive: outcome [1] | Potency [2] | outcome [3] | Potency [4] | outcome [5] | Potency [6] | outcome [7] | outcome [8] | outcome [9] | outcome [10] | outcome [11] | outcome [12] | outcome [13] | outcome [14] | outcome [15] | outcome [16] | outcome [17] | Potency [18]

OCCN(CCO)c1cccc(Cl)c1
inactive: outcome [1] | Potency [2] | outcome [3] | Potency [4] | outcome [5] | Potency [6] | outcome [8] | outcome [19] | outcome [9] | outcome [10] | outcome [11] | outcome [12] | outcome [13] | outcome [14] | outcome [15] | outcome [16] | outcome [17]

O=C1c2ccccc2C(=O)C1c1ccccc1
inactive: outcome [1] | Potency [2] | outcome [3] | Potency [4] | outcome [5] | fluorescence, relative to Rose Bengal [7] 0.709% [at 18.6 µM] | fluorescence, % of fluorescein control [8] 0.0928% [at 18.6 µM] | fluorescence, % of triamterene [19] -0.166% [at 18.6 µM] | fluorescence, % of fluorescent control [9] 0.0127% [at 18.6 µM] | fluorescence, % of fluorescein [10] -0.0324% [at 18.6 µM] | fluorescence, % of fluorescent control [11] -0.0862% [at 18.6 µM] | activity change [12] -0.148% [at 18.6 µM] | fluorescence, % of fluorescent control [13] 0.0114% [at 18.6 µM] | fluorescence, % of Rose Bengal [14] -0.261% [at 18.6 µM] | fluorescence, % of fluorescent control [15] -0.0248% [at 18.6 µM] | fluorescence, % of fluorescein control [16] -0.0587% [at 18.6 µM] | fluorescence, % of fluorescent control [17] -0.0075% [at 18.6 µM] | Potency [18]

CCCC/C=C/C=C\C=O
inactive: outcome [1] | Potency [2] | outcome [3] | Potency [4] | outcome [5] | outcome [7] | outcome [8] | outcome [19] | outcome [9] | outcome [10] | outcome [11] | outcome [12] | outcome [13] | outcome [14] | outcome [15] | outcome [16] | outcome [17]

Cc1ccc2c(c1)OCC(=O)CO2
inactive: outcome [1] | Potency [2] | outcome [3] | Potency [4] | outcome [5] | Potency [6] | outcome [7] | outcome [8] | outcome [9] | outcome [10] | outcome [11] | outcome [12] | outcome [13] | outcome [14] | outcome [15] | outcome [16] | outcome [17] | Potency [18]

CCCCCCCCC(=O)Cl
inactive: outcome [1] | Potency [2] | outcome [3] | Potency [4] | outcome [5] | outcome [7] | outcome [8] | outcome [19] | outcome [9] | outcome [10] | outcome [11] | outcome [12] | outcome [13] | outcome [14] | outcome [15] | outcome [16] | outcome [17]

Nc1ccc(S(=O)(=O)Nc2ccc(Cl)nn2)cc1
inactive: outcome [1] | Potency [2] | outcome [3] | Potency [4] | outcome [5] | Potency [6] | outcome [8] | outcome [19] | outcome [9] | outcome [10] | outcome [11] | outcome [12] | outcome [13] | outcome [14] | outcome [15] | outcome [16] | outcome [17]

O=C(O)C(=O)Cc1ccccc1
inactive: outcome [1] | Potency [2] | outcome [3] | Potency [4] | outcome [5] | outcome [7] | outcome [8] | outcome [19] | outcome [9] | outcome [10] | outcome [11] | outcome [12] | outcome [13] | outcome [14] | outcome [15] | outcome [16] | outcome [17] | outcome [20]

C=C(C)C(=O)OCC(C)(C)COC(=O)C(=C)C
inactive: outcome [1] | Potency [2] | outcome [3] | Potency [4] | outcome [5] | outcome [7] | outcome [8] | outcome [19] | outcome [10] | outcome [11] | outcome [12] | outcome [13] | outcome [14] | outcome [15] | outcome [16] | outcome [17]

CC(C)=CCOC(=O)c1ccccc1
inactive: outcome [1] | Potency [2] | outcome [3] | Potency [4] | outcome [5] | outcome [7] | outcome [8] | outcome [19] | outcome [9] | outcome [10] | outcome [11] | outcome [12] | outcome [13] | outcome [14] | outcome [15] | outcome [16] | outcome [17] | Potency [18]

CCCCCCCC/C=C\CCCCCCCC(=O)OCCCC
inactive: outcome [1] | Potency [2] | outcome [3] | Potency [4] | outcome [5] | fluorescence, relative to Rose Bengal [7] 0.139% [at 18.6 µM] | fluorescence, % of fluorescein control [8] -0.0204% [at 18.6 µM] | fluorescence, % of triamterene [19] -0.0584% [at 18.6 µM] | fluorescence, % of fluorescent control [9] 0.3% [at 18.6 µM] | fluorescence, % of fluorescein [10] 0.0126% [at 18.6 µM] | fluorescence, % of fluorescent control [11] -0.0858% [at 18.6 µM] | activity change [12] -0.0648% [at 18.6 µM] | fluorescence, % of fluorescent control [13] 0.213% [at 18.6 µM] | fluorescence, % of fluorescent control [15] -0.0292% [at 18.6 µM] | fluorescence, % of fluorescein control [16] -0.0278% [at 18.6 µM] | fluorescence, % of fluorescent control [17] -0.0041% [at 18.6 µM] | Potency [18]
